Data on 14 compounds can be found in PubChem BioAssay (NCI).

Common to all, as to experiment: NCI-60 one-dose screen, 48 h (100 = growth as untreated, 0 = no growth, -100 = all killed)
What all share (conditions): 10 µM

The subject of assay [1] is SK-MEL-2 melanoma.
Assay [2] relates to EKVX NSCLC.
Assay [3] deals with SN12C renal.
Assay [4] concerns UO-31 renal.
For assay [5], the system named is TK-10 renal.
In assay [6] the test system is ACHN renal.
Assay [7] has as its system CAKI-1 renal.
The test system of assay [8] is A498 renal.
The subject of assay [9] is CCRF-CEM leukemia.
The test system of assay [10] is MOLT-4 leukemia.

About 83,000 compounds went through this panel and 20% of them were active in at least one assay; those are over-represented in the sample as a whole.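 Single-dose data. Exposure time 48 hours. Values below 10 considered active.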 A number with no mark means an inactive call. Active and inactive are the calls of the source.

Consider `NS(=O)(=O)Oc1ccc(NC(=O)C2CCCCCC2)cc1`, for which the growth in assay [1] is 106%; in assay [2], 85.1%; in assay [3], 99.1%; in assay [4], 82.1%; in [5] it was 105%; in assay [6], 97.3%. Moreover, the growth was 87.4% in assay [7], 122% in assay [8], 89.4% in assay [9] and 104% in [10].
Take `COC(=O)c1cc2oc(/C=C3/SC(=S)N(N)C3=O)cc2n1Cc1ccccc1`: the growth was -14% (active) in assay [1]; 55.8% in assay [2]; 63.5% in assay [3]; -22.1% (active) in [4]; -4.58% (active) in [5]; 48.5% in assay [6]. Further, the growth in assay [7] is 60.2%; in assay [8], -76.4% (active); in [9], 6.84% (active); in assay [10], 4.64% (active).
`C=CCNCCN1C(=O)c2ccc3c4c(ccc(c24)C1=O)C(=O)N(CCNCC=C)C3=O`: the growth in assay [1] is -45.9% (active); in assay [2], -82% (active); in assay [3], -78% (active); in assay [4] it was -58.4% (active); in assay [5], -6.43% (active); in assay [6], -56.3% (active). For the same compound, the growth in assay [7] is -64.2% (active); in [8], -73.7% (active); in assay [9] it was 4.83% (active); in [10], -18.3% (active).
In the case of `O=C1/C=C/[C@@H](O)[C@@H]2C[C@@H](O)C[C@H]2/C=C/CCC[C@H](C(F)(F)F)O1`, the growth in assay [1] is -18.3% (active); in assay [2], 10.3%; in assay [3], 4.4% (active); in assay [4], -6.75% (active); in [5], -21% (active); in [6], 3.63% (active). The growth was 4.59% (active) in assay [7], -18.2% (active) in [8], 1.24% (active) in assay [9] and -0.315% (active) in assay [10].
As to `CCN(CC)CCCC(Nc1c2ccc(Cl)cc2nc2ccc(OC)cc12)c1ccc(F)cc1` (stereo not given), the growth in assay [1] was 116%; in [2], 40.2%; in assay [3], 25.7%; in assay [4] it was -43.3% (active); in [5] it was -59.6% (active); in assay [6], -58.9% (active). Further, the growth is 87.6% in [7], 59.5% in assay [8], -18.5% (active) in assay [9] and 2.74% (active) in assay [10].
Regarding `CC(C)c1cc(N=O)cc(C(C)C)c1O`, the growth in assay [1] is 107%; in assay [2], 105%; in assay [3] it was 94.2%; in [4], 90.2%; in assay [5], 115%; in assay [6] it was 98.6%. For the same compound, the growth was 95.2% in [7], 108% in [8], 101% in assay [9] and 89.1% in assay [10].
Take `CN1CCN(CCCn2c(=O)c3sc4ncccc4c3n3nnc(-c4ccccc4)c23)CC1`: the growth in assay [1] was -10.7% (active); in assay [2], 2.42% (active); in assay [3], 47.5%; in assay [4], -74.5% (active); in [5], -44.3% (active); in assay [6], -6.48% (active). In addition, the growth was -39.2% (active) in assay [7], 64.6% in assay [8], -14.7% (active) in [9] and -20% (active) in assay [10].
For `CN(C)c1ccc(/C=N/NC(=O)c2cccc3ccccc23)c(Cl)c1`, the growth was 28% in assay [1]; 45.2% in assay [2]; 42.9% in assay [3]; 57.5% in assay [4]; 63.8% in assay [5]; 51.2% in [6]. Besides, the growth in assay [7] is 48.5%; in assay [8], -3.25% (active); in [9], 10.1%; in assay [10], 15.5%.
Consider `CC(C)(C)OC(=O)CC(S(=O)(=O)c1ccccc1)S(=O)(=O)c1ccccc1`, for which the growth in assay [1] is 114%; in assay [2], 112%; in assay [3], 96.1%; in assay [4], 61.4%; in assay [5], 21.4%; in [6] it was 17.8%. Also, the growth in [7] is 90.6%; in assay [8], 102%; in assay [9], 46.9%; in assay [10], 82.7%.
With `CCOC(=O)/C(=C(\C)N)C1CC(=O)NC1=O` (stereo not given), the growth in assay [1] is 123%; in assay [2], 102%; in [3], 96.5%; in assay [4], 87.9%; in [5] it was 118%; in assay [6] it was 94%. The growth in assay [7] was 98.2%; in assay [8], 107%; in assay [9], 96.2%; in assay [10], 104%.
As for `COc1cc(/C=C/c2cc(/C=C/c3ccc(O)c(OC)c3)n(C(=O)Nc3ccccc3Cl)n2)ccc1O`, the growth is -12.3% (active) in [1]; 17.7% in assay [2]; 14.2% in assay [3]; -34.8% (active) in assay [4]; 16.1% in [5]; 12.8% in assay [6]. The growth in assay [7] was 7.29% (active); in assay [8], -11.8% (active); in [9] it was -4.54% (active); in [10], -4.57% (active).
In the case of `O=C(Cn1cc(CO)nn1)Nc1nc2ccccc2s1`, the growth in assay [1] was 107%; in assay [2] it was 94.1%; in assay [3], 96.5%; in assay [4], 72.6%; in [5], 106%; in [6], 104%. Also, the growth in [7] was 88.9%; in assay [8] it was 118%; in assay [9] it was 103%; in assay [10], 104%.
`O=C(/C=C/c1cccc(B(O)O)c1)c1cccc(B(O)O)c1`: the growth in assay [1] was 44.8%; in assay [2], 56.3%; in assay [3] it was -3.76% (active); in assay [4], -82.5% (active); in assay [5], -11.7% (active); in [6] it was 0.0369% (active). In addition, the growth in assay [7] is -8.72% (active); in assay [8], 65.5%; in assay [9], -13.8% (active); in assay [10], 2.84% (active).
With `CC1OC2CC(=O)OC2C2=C1C(=O)c1c(O)c3c(c(O)c1C2=O)C1CC(O)C3(O)C(C)O1` (stereo not given), the growth in assay [1] was -55.7% (active); in assay [2], 13.1%; in assay [3] it was -33% (active); in [4], 1.82% (active); in assay [5] it was -16.6% (active); in [6], -16.2% (active). The growth was 8.24% (active) in assay [7], -18.1% (active) in assay [8], 12% in [9] and -21.7% (active) in assay [10].
